Compound activity as filed in PubChem BioAssay.
aSyn yeast inh: inhibitors of alpha-synuclein toxicity in yeast; Potency, µM (highest dose often 46.1 µM), for the others: at the highest dose growth rescue (activation), usual class: activators; Yeast expressing alpha-synuclein, growth rescue, BacTiter-Glo, 24 h; 0.14% of 370,000 active; also: % of control where 0% means no effect; nearly all actives have a fitted effect of over 65% in size
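Galactose-induced alpha-syn yeast (OD600=0.02, raffinose-pregrown) + pinned cpd, 24 hr, 30 deg C; growth by BacTiter-Glo luminescence. Growth restoration scores as activation.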
Mito fusion act: inhibitors of mitochondrial division or activators of mitochondrial fusion. S. cerevisiae fusion-defective mutant growth rescue, CellTiterGlo 48 h. 0.23% of 320,000 active. AID 485298. Potency, µM (doses to about 46.1 µM), without a hit: top-dose growth rescue (activation), most hits filed as activators; also: % of control where 0% means no effect; nearly all actives have a fitted effect of over 45% in size
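Luminescent cell viability in 1536-well qHTS format served as the measure of rescued growth in ts fusion-mutant S. cerevisiae cultured on non-fermentable YPEG for 48 hours at 37C.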
Abeta yeast res: A-beta toxicity reversal in yeast; yeast expressing A-beta42, growth rescue, OD600, 48 h; response scale: 0% DMSO, 100% iron-clioquinol control; 0.063% of 410,000 active; Potency, µM (series often up to 46.1 µM), usual class: activators; AID 1347071; also: nearly all actives have a fitted effect of over 55% in size
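Growth rescue measured by 600 nm absorbance after 48 h yeast culture at 30 C with compound. Values normalized between DMSO and an equimolar ferric chloride plus clioquinol control.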
GRP78 ERSR act: inducers of ER stress response in human glioma cells; U87-MG GRP78 promoter luciferase reporter, 16 h; Potency, µM, without a hit: top-dose activation, most hits filed as activators; 0.02% of 420,000 active; AID 602332; also: series mostly up to about 76 µM; % of control where 0% means no effect; nearly all actives have a fitted effect of over 35% in size
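Stably transfected U87-MG glioma cells carrying a GRP78-based luciferase sensor; 16 h compound incubation. Luminescence end-point read 10 min after Bright-Glo addition at room temperature.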
AT treatment: potential ataxia-telangiectasia treatments restoring KAP-1 phosphorylation; F2112 A-T fibroblasts, KAP-1 phosphorylation AlphaLISA; neocarzinostatin DNA damage 30 min before lysis; Potency, µM (series often up to 57.5 µM), for inactives: at the top dose activation, actives largely listed as activators; 0.19% of 320,000 active; AID 485349; also: % of control where 0% means no effect; nearly all actives have a fitted effect of over 45% in size
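hTERT-immortalized A-T patient fibroblasts (F2112), 500 cells/well in OPTI-MEM, 1% FBS, got compounds for 60 min, then NCS for 30 min at 37C. Lysates were then assayed for phospho-KAP-1 by AlphaLISA (anti-pKAP1 donor, anti-KAP1 acceptor beads), 6 hr at 25C.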
TDP-43 yeast inh: inhibitors of TDP-43 toxicity in yeast | TDP-43 expressing yeast growth rescue, BacTiter-Glo, 24 h | Potency, µM (doses to about 46.1 µM), for inactives: top-dose growth rescue (activation), hits mostly activators | 1.8% of 410,000 active; also: % of control where 0% means no effect; nearly all actives have a fitted effect of over 50% in size
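Luminescence from BacTiter-Glo reports growth of TDP-43-expressing yeast after 24 hr at 30 deg C with compound. Cells were raffinose-pregrown to mid-log, then seeded in galactose medium at OD600=0.02.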
Active calls of the source: *; i = inactive; ? = inconclusive; / = not tested or not shown; [ ] = remark or other dose. This is a sample that favours compounds with a hit; in the whole collection about 2.1% have one here. Calls follow the shape of the dose curve; as a rule, active = well fitted curve in the direction sought with a large enough effect; inconclusive = small, poorly fitted or top-dose-only effect, or another doubt; inactive = no such curve, though single readings can be large; an effect the other way counts as inactive or inconclusive. Potency is read from the fitted curve at half-maximal effect.

SMILES | aSyn yeast inh | Mito fusion act | Abeta yeast res | GRP78 ERSR act | AT treatment | TDP-43 yeast inh
CC(C)(CO)NC(=O)c1ccc2c(c1)C(=O)c1ccccc1-2 | 11% | -3% | i | 3% | 0.71µM* | -8%
CCC(=O)Nc1ccc(NC(=O)CSc2nnnn2-c2ccc3c(c2)OCCO3)cc1 | -7% | -1% | i | -4% | 1% | -18%
O=c1c2ccccc2sc2nc(C3CCCCC3)n(Cc3ccco3)c(=O)c12 | 7% | 3.5µM* | i | -3% | 18% | -11%
COCCNC(=O)c1c[nH]c2ccc(S(=O)(=O)N(C)c3ccc(C)c(C)c3)cc2c1=O | -7% | 4% | i | -4% | 7.1µM* | -11%
COc1ccc(C(=O)C(=O)N2CCC(Cc3ccccc3)CC2)cc1OC | 0% | / | i | / | / | 11µM*
COc1ccc(Br)c(C(=O)Nc2cc3c(cc2N2CCOCC2)n(C)c(=O)n3C)c1 | / | / | i | 0% | / | 5%
Cc1ccc(C2=NNC(=O)C(c3ccc(Cl)cc3)C2)cc1 (stereo unspecified) | 15% | 12% | i | -3% | 2% | 22µM*
CCN1CCCC1CNS(=O)(=O)c1ccc(Br)cc1 (stereo unspecified) | 1% | 18% | i | -6% | 2.8µM* | 6%
CCc1ccc(NC(=O)c2cc(C(C)=O)n3ccccc23)cc1 | / | / | i | 13% | / | 11µM*
O=C(CC(=O)c1cc(Cl)ccc1O)c1ccccc1 | ? | 14% | i | 1% | 16% | 10µM*
CCC1CCCCN1S(=O)(=O)c1ccc2c(c1)CCCN2C(C)=O (stereo unspecified) | / | / | i | -5% | / | ?
O=C(O)c1ccccc1N=Nc1ccc(O)cc1 | -8% | / | i | -3% | / | 22%
Cc1ncc2c(c1CNC(=O)c1ccc3c(c1)OCO3)CCN(C(=O)c1ccc3ccccc3c1)C2 | / | / | / | 1% | / | /
CCOc1ccccc1NS(=O)(=O)c1cnc(N)nc1 | / | / | i | -3% | / | 22%
CCc1nc(-c2ccc(C)c(S(=O)(=O)N3CCN(c4ccc(C(C)=O)cc4)CC3)c2)no1 | / | / | i | -3% | / | 15%
COc1ccc(S(=O)(=O)NCCc2sc(-c3cccc(F)c3)nc2C)cc1 | / | / | i | 0% | / | 25µM*
O=C(Nc1ccc(F)cc1F)C1CCCN(c2ncnc3c2nc2n3CCCCC2)C1 (stereo unspecified) | 0% | 3% | i | -1% | 16% | ?
CC1=C(c2ccc(F)cc2)[N+](=O)C(C)(C)N1[O-] | 4% | 13µM* | i | -5% | -2% | -1%
CC1=CCC2C(=O)N(c3cccc(C(=O)Nc4ccc(Cl)cc4)c3)C(=O)C2C1 (stereo unspecified) | 27% | 5% | 14µM* | -1% | -4% | ?
COc1ccc(CCN(C)C(=O)c2cnn(-c3nccc(-c4ccc(C)o4)n3)c2C)cc1OC | / | / | / | -4% | / | /
COC(=O)C1CC1[C@H](NC(=O)c1cccnc1)c1ccccc1 (stereo partly specified) | / | / | / | 0% | / | /
COc1ccc(N2CC(NC(=O)c3ccco3)CC2=O)cc1OC (stereo unspecified) | / | / | i | -1% | / | 15%
Cc1ccc(C)c(Nc2cc(C)nc(-c3ccccc3O)n2)c1 | -17% | ? | i | -3% | 26% | 14µM*
CCCn1nc(NC(=O)c2ccco2)c2cc3cc(C)ccc3nc21 | -16% | 2% | i | 2% | 22µM* | 25%
Cc1nc(Nc2c(Cl)cccc2Cl)sc1C(=O)Nc1ccccc1 | -1% | 18µM* | i | -1% | -4% | ?
SMILES | aSyn yeast inh | Mito fusion act | Abeta yeast res | GRP78 ERSR act | AT treatment | TDP-43 yeast inh
N/C(=N\OC(=O)c1ccc(Cl)cc1Cl)c1cccnc1 | 4% | -12% | i | 2% | 9%[11.5 µM] | 13µM*
Cc1ccc(S(=O)(=O)NOCc2ccccc2)cc1 | 18µM* | / | i | 2% | 17% | -16%
O=C(c1ccc(F)c(F)c1)N1CCOc2ccc(CN3CCN(Cc4ccccn4)CC3)cc2C1 | / | / | / | -2% | / | /
CCOC(=O)c1sc(NNC(=O)c2ccc(C)cc2)nc1C | -3% | 3% | i | 2% | 0% | -17%
CCCCCCCCN1[C@@H](CC(=O)O)c2ccc(/C=C/C(=O)O)cc2S1(=O)=O | / | / | / | -4% | / | /
O=C(c1cccc(Cl)c1)N1c2nc(-c3ccco3)nn2C2(CCCCC2)[C@@H]2CCCC[C@@H]21 | / | / | i | -2% | / | 8%
O=C(CC1C(=O)OCCN1Cc1ccccc1)Nc1cccc(C(F)(F)F)c1 (stereo unspecified) | / | / | i | 2% | / | 18µM*
CCCN(CC(=O)Nc1ccccc1OC)C(=O)c1ccc(COc2ccccc2)o1 | 1% | -1% | i | -1% | 1% | 11µM*
CCCNc1nc(Nc2ccc(C)cc2)nc(N2CCCC2)n1 | 1% | 4% | i | 1% | / | 11µM*
O=S(=O)(NC1CCC(CNS(=O)(=O)c2c(F)cccc2F)CC1)c1ccc2c(c1)OCCO2 (stereo unspecified) | / | -4% | / | / | 3% | /
Cc1ccc(Nc2ncnc3c2cnn3-c2ccccc2)c(C)c1 | 3% | / | i | 5% | / | 35µM*
Cc1ccc(Nc2nc(N)c([N+](=O)[O-])c(N3CCC(C)CC3)n2)cc1C | 14% | -27% | i | -1% | 32µM* | ?
N/C(=N\N=C\c1ccc(Cl)cc1)N/N=C/c1ccc(Cl)cc1 | / | / | / | -5% | / | /
Cc1ccccc1-c1cccc(CN2CCc3nnc(C(C)NC(=O)c4cccnc4)n3CC2)c1 (stereo unspecified) | / | / | / | -4% | / | /
N=c1c2c(ncn1Cc1ccco1)Oc1cc(O)ccc1C2c1ccccc1 (stereo unspecified) | 4% | 2% | i | -2% | 16% | -1%
Cc1ccc(/C(N)=N/OC(=O)c2ccc(C)cc2Cl)cc1 | -37% | -13% | i | -9% | 11% | 4µM*
C=CCN(c1ccccc1)S(=O)(=O)c1ccc2[nH]cc(C(=O)NCCOC)c(=O)c2c1 | ? | -3% | i | -5% | -2% | 12%
O=S(=O)(Nc1ccc(C(O)(C(F)(F)F)C(F)(F)F)cc1)c1cccc2ccccc12 | -16% | / | i | -5% | / | 35µM*
